Source: PubChem
Only some compounds are listed: those with a hit (about 27% of all), similar ones and a draw of the others.
CYP2C19 inhib – blockers of cytochrome P450 2C19 activity – biochemical, luminescence, ADME assay, primary screen | inhibition, % at 5 µM | AID 778, 2007 | CYP2C19 Supersomes, luciferin-H EGE luminescence, 30 min | P33261 | actives 21% (n = 96,000);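 active = CYP2C19 inhibition above a set limit at 5 µM in the primary screen, cut at about 50% in these data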;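 note: plate controls were negative control wells for no effect and 2.5 mM tranylcypromine positive control for full effect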
Target sequence (P33261 whole entry, looked up): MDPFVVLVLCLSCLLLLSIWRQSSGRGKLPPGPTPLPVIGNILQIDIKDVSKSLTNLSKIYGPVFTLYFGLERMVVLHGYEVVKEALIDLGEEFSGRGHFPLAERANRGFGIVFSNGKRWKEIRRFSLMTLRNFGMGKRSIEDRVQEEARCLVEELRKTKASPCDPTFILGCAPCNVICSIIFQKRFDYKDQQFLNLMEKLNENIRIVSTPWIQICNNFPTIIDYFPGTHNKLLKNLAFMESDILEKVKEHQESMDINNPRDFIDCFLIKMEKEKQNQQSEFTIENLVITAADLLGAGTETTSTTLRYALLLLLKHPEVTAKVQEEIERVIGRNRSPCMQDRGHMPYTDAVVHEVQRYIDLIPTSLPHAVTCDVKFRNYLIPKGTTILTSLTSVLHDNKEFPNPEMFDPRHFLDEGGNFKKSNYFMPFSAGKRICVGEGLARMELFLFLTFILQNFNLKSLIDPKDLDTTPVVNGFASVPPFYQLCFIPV
Cav3 T inh – Cav3.2 calcium influx blockers – cell-based, Fluo-4 calcium fluorescence, FDSS, MLSMR library, primary screen; Voltage-dependent T-type calcium channel subunit alpha-1H (Homo sapiens), O95180; Cav3.2-expressing cells; active compounds read low; B-score at 10 µM; actives 4% (n = 100,000);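 active = single-dose well whose peak fluorescence ratio is a statistical outlier from its plate by either plate-standardised score or position-corrected B-score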
CYP2C9 act – human CYP2C9 activators, primary screen, biochemical, luminescence; activation factor at 5 µM; actives 1.4% (n = 96,000); Cytochrome P450 2C9 (Homo sapiens), P11712; recombinant CYP2C9, luciferin-H conversion; active compounds read high; factor 1 = untreated enzyme, 0 = blocked;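 active = activation factor of 2 or more for CYP2C9 at a 5 µM dose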;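 note: 0 = sulfaphenazole-blocked wells and 1 = vehicle-only wells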
CYP2C9 inhib – blockers of cytochrome P450 2C9 activity – biochemical, luminescence, ADME assay, primary screen. CYP2C9 Supersomes, luciferin-H conversion. P11712. AID 777, 2007. inhibition, % at 5 µM. actives 20% (n = 96,000);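 active = blocking of liver enzyme CYP2C9 beyond about 50% at 5 µM, limit read from the data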
CYP2C19 act – human CYP2C19 activators, primary screen, biochemical, luminescence; Cytochrome P450 2C19 (Homo sapiens), P33261; recombinant CYP2C19, luciferin-H EGE luminescence; active compounds read high; 0 = fully inhibited enzyme, 1 = untreated enzyme; activation factor at 5 µM; 96,000 tested, under 10 active; AID 1025, 2008;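 active = activation factor of at least 2 at 5 µM in the primary screen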;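 note: 0 = wells with 2.5 mM tranylcypromine and 1 = vehicle-only wells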
The depositor's hits bear a star; nt = not tested or not shown.

SMILES | CYP2C19 inhib | Cav3 T inh | CYP2C9 act | CYP2C9 inhib | CYP2C19 act
COc1cc(C(=O)Nc2nc3ccccc3s2)ccc1OCc1c(C)noc1C | 2 | -0.12 | 0.6 | 45 | 1
CCOc1cc(/C=C(/C#N)c2nc3ccccc3[nH]2)ccc1OCc1ccc(C(=O)O)o1 | nt | 0.36 | nt | nt | nt
O=S(=O)(Nc1ccc(-c2nc3ccccc3o2)cc1)c1ccccc1 | 80* | -1.9 | 0 | 97* | 0.2
O=C(NC1=NCCS1)C1Cc2ccccc2CN1C(=O)c1ccccc1 (centres undefined) | 79* | 1 | 0.6 | 42 | 0.2
OCCN(Cc1ccccc1)Cc1cccc(F)c1 | 70* | 0.13 | 0.8 | 16 | 0.3
Cc1ccc(S(=O)(=O)N(C)Cc2nc(-c3ccccn3)no2)cc1 | -7 | 0.15 | 1 | -1 | 1.1
O=C(Oc1cccc(Br)c1)c1cccnc1 | 3 | 0.27 | 1.1 | -10 | 1
COCCCn1c(SCc2cc(=O)[nH]c3ccccc23)nnc1-c1ccco1 | 0 | 0.0043 | 1.1 | -11 | 1
Cc1ccccc1CSCCNC(=O)CN(c1ccc2c(c1)OCO2)S(C)(=O)=O | 64* | -4.3* | 0.4 | 56* | 0.4
CCNC(=O)CN(c1ccccc1)S(=O)(=O)c1ccc(Cl)cc1 | 69* | 0.37 | 0.7 | 33 | 0.3
CCCS(=O)(=O)N1CCCC(C(=O)NC2CCCC(C)C2C)C1 (centres undefined) | 56* | 0.083 | 0.6 | 37 | 0.4
CN(C)c1nc(OCC(=O)NC(C)(C)C)nc(N(C)C)n1 | 37 | 0.58 | 1 | -1 | 0.6
COc1cccc(/C(O)=C2\C(=O)C(=O)N(c3ccccn3)C2c2ccccc2OC)c1 (centres undefined) | 17 | -0.19 | 0.9 | 15 | 0.8
COc1cccc(COc2cc3ccccc3nc2C)c1 | 43 | -2 | 0.2 | 78* | 0.6
Cc1ccc(C(=O)CSC2=C(C#N)C(c3ccco3)CC(=O)N2)c(C)c1 (centres undefined) | 49 | -1.7 | 0 | 98* | 0.5
CC(Cc1ccccc1)NC(=O)CSc1nc2nc3c(cc2c(=O)n1-c1ccccc1)COC(C)(C)C3 (centres undefined) | 0 | 0.27 | 0.9 | 8 | 1
Cc1ccccc1NC1=C(Cl)C(=O)OC1NC(=O)c1ccccc1 (centres undefined) | 61* | 0.71 | 0.3 | 72* | 0.4
CCn1cc(S(=O)(=O)CC(=O)NC2CCCCC2)c2ccccc21 | 32 | 0.98 | 1 | 3 | 0.7
Cc1cccc(-n2ncc3c(NCc4ccccn4)ncnc32)c1 | 22 | -0.32 | 0.7 | 32 | 0.8
CCCS(=O)(=O)N1CCC(C(=O)c2cccc(C(F)(F)F)c2)CC1 | 38 | -0.11 | 1.1 | -8 | 0.6
COC(=O)c1ccc(-c2cc(C(=O)O)c3cc4c(cc3n2)OCCO4)cc1 | 15 | -0.015 | 1 | 0 | 0.9
C#CCOC(=O)c1ccccc1C(=O)n1nnc2ccccc21 | 88* | 0.63 | 0.3 | 66* | 0.1
COc1ccc(C2=NN(C(=O)CSc3cn(C)c4ccccc34)C(c3ccc(OC)cc3)C2)cc1 (centres undefined) | 50* | -2.1 | 0.4 | 62* | 0.5
COc1ccccc1CNC(=O)c1cc2c(C)nn(Cc3ccc(F)cc3)c2s1 | 38 | -1.4 | 0.2 | 78* | 0.6
CC(=O)OC1COC(n2ccc3ccccc32)C(OC(C)=O)C1OC(C)=O (centres undefined) | 67* | 0.061 | 0.7 | 27 | 0.3
CN(c1ncc(C(F)(F)F)cc1Cl)n1cc(C(N)=O)c2ccccc2c1=O | 57* | 0.0091 | 0.2 | 83* | 0.4
CCS(=O)(=O)NCCCc1ccccc1 | 1 | 0.54 | 1.2 | -22 | 1
COc1ccc(OCc2nnc3n2N=C(c2ccc(C)cc2)CS3)cc1 | 30 | -2.4 | 0.7 | 32 | 0.7
Brc1ccc(-c2nc(-c3ccccn3)no2)o1 | 62* | 0.4 | 0.7 | 27 | 0.4
Cc1ccc(-c2csc(NC(=O)CSC3=NCCS3)n2)cc1 | nt | 0.13 | nt | nt | nt
